In PubChem BioAssay AID504616 (Sanford-Burnham Center for Chemical Genomics, 2011):
This is one part of the list. Activity calls are given as the source filed them.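 Rule for the calls: active = mean activity change at or below -40% when tested at 20 µM; inactive = the rest.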

Assay: detection-step artefacts after finished caspase reaction – biochemical, fluorescence, Rh110, 20 µM, artefact control for Apaf-1 activator project, confirmation (AID 504616)
Settings: quenched caspase reaction, Ex480/Em540, at 20 µM

Fluorescence interference (activity change), inactive:
COc1cc(C2C(C#N)=C(N)Oc3n[nH]c(-c4ccccn4)c32)cc(OC)c1OC (configuration not stated) 14.4%
COc1ccc(S(=O)(=O)N2CCCCC2)cc1NC(=O)c1cc([N+](=O)[O-])ccc1N1CCOCC1 4.4%
COc1ccccc1OCC(=O)Nc1c2c(nn1-c1ccc(F)cc1)CS(=O)(=O)C2 9.44%
N#CC1(C#N)C(C(=O)C23CC4CC(CC(C4)C2)C3)C12CCOCC2 (configuration not stated) -0.76%
O=C(Nc1cccc(-c2nc3ccccc3[nH]2)c1)c1ccc(C(=O)Nc2cccc(-c3nc4ccccc4[nH]3)c2)cc1 7.06%
O=c1[nH]c2c(c(=O)n1Cc1ccccc1)CCC2 13.7%
O=[N+]([O-])c1ccc2nc(-c3ccccn3)[nH]c2c1 5.13%
